USP30 block – human USP30 deubiquitinase inhibition; purified USP30, Ub-rhodamine cleavage fluorescence; inhibition, % at 25 µM; 47,000 tested, 5.3% active
Target sequence (Q70CQ3 whole entry, looked up): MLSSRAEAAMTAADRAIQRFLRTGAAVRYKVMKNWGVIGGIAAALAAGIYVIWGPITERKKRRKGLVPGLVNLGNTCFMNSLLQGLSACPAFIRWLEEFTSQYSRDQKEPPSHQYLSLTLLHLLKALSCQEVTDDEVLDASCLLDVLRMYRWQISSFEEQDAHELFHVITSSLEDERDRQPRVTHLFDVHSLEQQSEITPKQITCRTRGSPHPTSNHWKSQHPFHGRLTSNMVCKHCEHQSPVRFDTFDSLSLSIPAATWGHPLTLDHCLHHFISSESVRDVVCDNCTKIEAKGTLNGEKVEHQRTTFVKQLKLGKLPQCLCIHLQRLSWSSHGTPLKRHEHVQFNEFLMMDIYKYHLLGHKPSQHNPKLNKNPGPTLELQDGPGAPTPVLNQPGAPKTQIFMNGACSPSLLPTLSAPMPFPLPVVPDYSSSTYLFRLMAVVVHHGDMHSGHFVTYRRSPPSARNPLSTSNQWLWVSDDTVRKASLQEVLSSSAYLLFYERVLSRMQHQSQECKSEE
USP8 inh – blocks human USP8 ubiquitin-rhodamine cleavage; P40818; purified USP8, Ub-rhodamine cleavage fluorescence, 30 min; 47,000 tested, 4.2% active; inhibition, % at 20 µM
UCHL1 block – human UCHL1 deubiquitinase inhibition. inhibition, % at 20 µM. purified UCHL1, Ub-rhodamine cleavage fluorescence. P09936. 47,000 tested, 0.2% active. AID 1645859
USP7 block – blocks human USP7 ubiquitin-rhodamine cleavage. purified USP7, Ub-rhodamine cleavage fluorescence. AID 1645854. 47,000 tested, 0.3% active. inhibition, % at 20 µM. Q93009
USP17 inh – human USP17-like deubiquitinase inhibition; A8MUK1; purified USP17, Ub-rhodamine cleavage fluorescence, 3 h; inhibition, % at 50 µM; 47,000 tested, 6.5% active; AID 1645855
USP10 block – inhibitors of human USP10 deubiquitinase | Q14694 | purified USP10, Ub-rhodamine fluorescence, 60 min | inhibition, % at 20 µM | 47,000 tested, 1.1% active | AID 1645856
Starred values were filed as active, the others as inactive; i = inactive; . = no result given. Hits are enriched below; roughly 12% of the tested compounds scored in any of these assays. No stated cut-off is given here; in the data, active means inhibition above about 30%; inactive means the rest.

SMILES	USP30 block	USP8 inh	UCHL1 block	USP7 block	USP17 inh	USP10 block
CCn1ncc2ccc(NC(=O)c3cnc4ccccc4n3)cc21	-10	3	0	3	7	-4
CC1CCN(c2ncnc3c2cnn3CC(=O)NCc2cccnc2)CC1	7	18	2	4	18	-4
Cc1nc(CC(=O)N2CCOC(c3cccc(-c4cnc(N)nc4)n3)C2)cs1 (centres undefined)	-7	-55	-1	-4	-3	-6
O=C(CSc1nnc2c3ccccc3nc(-c3ccco3)n12)N1CCCc2ccccc21	-13	34*	-2	1	-18	48*
Cc1ccc(CNC(=O)CCC(=O)NCc2ccc3c(c2)OCO3)o1	20	-17	1	2	38*	0
O=C(Nc1ccc2c(c1)CCC2)c1cncc(Br)c1	8	7	-4	-9	6	0
O=C(Cc1cccc(C(F)(F)F)c1)Nc1ccc2c(c1)OCO2	-1	7	-1	-5	2	8
O=C(c1cc(-c2ccccc2)n[nH]1)N1CCC(Nc2cccnc2)C1 (centres undefined)	i	58*	-8	-8	-45	-10
Cc1nnc(NC(=O)C2CCN(S(=O)(=O)c3ccc(Cl)cc3)CC2)o1	0	-44	-2	-1	-19	1
COc1ccc(OCCn2c(C3CC(=O)N(c4cccc(C)c4)C3)nc3ccccc32)cc1 (centres undefined)	34*	11	3	7	76*	17
Cc1noc(C)c1COc1cccc(C(=O)Nc2cccc(S(=O)(=O)N(C)c3ccccc3)c2)c1	2	5	3	8	2	6
CNC(=O)C1CN(C(=O)c2ccc(OC)c(F)c2)CC12CCCC2 (centres undefined)	13	23	0	3	18	3
COc1ccc(-c2csc(N(CCCN3CCOCC3)C(=O)c3cc(OC)c(OC)c(OC)c3)n2)cc1	-32	-34	3	2	-13	-2
Cc1noc(C)c1-c1ccc(S(=O)(=O)Nc2ccc(C#N)cc2)cc1	27	31*	1	1	30	8
Cc1nn2c(S(=O)(=O)NCc3ccccc3)c(C)nc2s1	-7	9	0	0	-4	0
O=C(Cc1ccc(-n2c(=O)[nH]c3ccsc3c2=O)cc1)N1CCC(Cc2ccccc2)CC1	29	0	1	-2	47*	7
O=C(NCCc1ccc(Cl)cc1)c1cc2ccccc2s1	28	14	4	9	13	3
CCOc1ccc2cc3c(nc2c1)OC(=O)N(Cc1ccc(OC)cc1)C3	38*	77*	4	14	27	19
COCCCNc1cc(-c2cncc(-c3cccs3)c2)nc(-c2ccccc2)n1	9	19	12	15	14	5
CC(C)(C)c1ccc(Cn2nnc3c(=O)[nH]c(C4CCN(S(=O)(=O)c5ccc(S(=O)(=O)NC6CCCC6)cc5)CC4)nc32)cc1	26	-176	-3	0	16	29
Nc1ccccc1-c1nnc(SCC(=O)c2ccccc2)o1	33*	15	2	6	16	7
CCc1nc(SCC(=O)N2CCCc3ccccc32)c2oc3ccccc3c2n1	-1	6	5	10	40*	8
COC(=O)C1=CC(OC)=C(Cl)C(=O)C12OC(=O)c1c(O)cc(C)cc1O2 (centres undefined)	-283	-4	33*	-92	-49	2
O=S(=O)(Cc1ccc(F)cc1)c1c[nH]c2ccccc12	-9	68*	4	1	28	2
Cc1ccc(S(=O)(=O)N2CCCCC2)cc1NC(=O)c1cc2c(s1)CCC2	15	11	2	7	-2	8
SMILES	USP30 block	USP8 inh	UCHL1 block	USP7 block	USP17 inh	USP10 block
CC(C)c1noc(CN2CCC(C3CCCCCN3S(=O)(=O)c3ccccc3)CC2)n1 (centres undefined)	-10	19	2	7	9	-5
CCCc1c(C(=O)O)c(O[C@H]2O[C@H](C)[C@@H](OC)[C@H](OC)[C@@H]2OC)cc2cc3c(c(O)c12)C(=O)c1c(O)cc(O[C@@H]2O[C@@H](C)[C@H](O[C@H]4O[C@H](C)[C@@H](OC)[C@H](OC)[C@@H]4O)[C@@H](OC)[C@H]2O)cc1C3=O	-316	-29	-2	-8	55*	-11
COc1cc(-n2cc(-c3ccccc3)n(CC(=O)Nc3c(C)cccc3C)c2=O)cc(OC)c1OC	4	-32	2	1	-2	-2
O=C(CCc1nnc2n(Cc3ccccc3)c(=O)c3ccccc3n12)NCc1cccnc1	38*	1	1	-42	18	-1
CC(Oc1ccccc1)c1nc2ccccc2n1CC(=O)N1CCc2ccccc21 (centres undefined)	12	10	2	-1	9	2
Fc1cccc(-c2nnc3sc(-c4ccco4)nn23)c1	-65	43*	0	6	-1	0
O=C(c1cccnc1)c1c(N2CCOCC2)[nH]c(=O)c2ccccc12	.	8	-9	-39	37*	-4
Cc1ccc(CNC(=O)c2ccc(N3C(=O)CCS3(=O)=O)cc2)cc1	10	14	1	2	5	0
O=C(c1cccnc1)N1CCC2(CC1)CC1(CO2)Nc2ccccc2-n2cccc21 (centres undefined)	-10	93*	2	-3	71*	-1
O=C(COC(=O)c1ccc2c(c1)OCO2)Nc1ccc2[nH]c(=O)[nH]c2c1	17	6	3	10	42*	19
O=S(=O)(Cc1nnc(-c2ccccc2C(F)(F)F)o1)c1ccc(Cl)cc1	-2	-12	-3	-16	68*	0
COc1ccc(OC)c(S(=O)(=O)N2CCCC(C(=O)N3CCC(C)CC3)C2)c1 (centres undefined)	-4	-9	-1	-4	-15	0
COc1ccc(-c2nc(CNC(=O)c3ccccc3Cl)cs2)cc1	-2	2	2	5	2	1
Cc1cc(-c2ccsc2)cc(C)n1	20	7	3	0	4	4
O=C(Nc1ccc(Br)cc1)c1cc(=O)[nH]c2ccccc12	35*	21	2	13	7	19
Cc1ccc(CNc2n[nH]c(NCc3ccc(C)cc3)n2)cc1	13	15	1	6	12	2
Cc1cn2nnc(C(=O)Nc3ccc(OC(F)(F)F)cc3)c2c(=O)[nH]1	54*	54*	2	10	51*	24
Cc1ccc(S(=O)(=O)N2CCC3(CC2)NC(=O)c2ccccc2N3)cc1C	5	7	3	5	58*	1
COc1ccc(-c2nc(C)c(C(=O)NCCc3ccc(S(N)(=O)=O)cc3)s2)cc1	30	37*	-1	-1	3	30*
c1ccc(-c2noc(-c3nnc(N4CCCC4)c4ccccc34)n2)cc1	4	19	5	3	11	4
CC(C)N1CC(c2ncn[nH]2)c2cc(C(=O)NCC3CC3)ccc21 (centres undefined)	-20	-12	0	0	-9	0

Compound activity (PubChem)
